Test results published in PubChem BioAssay (Tox21).
Inconclusive results are not listed. Active and inactive are the calls of the source. Unless noted, calls follow the shape of the dose curve; as a rule, active = well fitted curve in the direction sought with a large enough effect in the repeat runs; inconclusive = weak or mixed curves; inactive = no such curve, though single readings can be large; an effect the other way counts as inactive or inconclusive.

Tests used:
[1] = qHTS assay to test for compound auto fluorescence at 535 nm (green) in HEK293 cells (AID 720680)
[2] = qHTS assay to test for compound auto fluorescence at 460 nm (blue) in HEK293 cell free culture (AID 720681)
In short: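 Compounds were added to cell-free DMEM with 10% FBS and fluorescence read directly. The blue channel used 405 nm excitation and 460 nm emission, with triamterene as the reference fluorophore.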

[3] = qHTS assay to test for compound auto fluorescence at 535 nm (green) in HEK293 cell free culture (AID 720682)
In short: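 DMEM + 10% FBS, cell-free; cpd or DMSO pinned in; Ex485/Em535 read; output as fluorescein-equivalent signal.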

[4] = qHTS assay to test for compound auto fluorescence at 590 nm (red) in HEK293 cell free culture (AID 720683)
In short: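 Cell-free wells of DMEM with 10% FBS received compound, and intrinsic fluorescence was read at excitation/emission 540/590 nm. Values expressed as equivalence to Rose Bengal sodium.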

[5] = qHTS assay to test for compound auto fluorescence at 590 nm (red) in HepG2 cell free culture (AID 720684)
In short: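 Compound was pinned into wells holding MEM with 10% FBS and no cells, and red fluorescence was read at Ex/Em 540/590 nm. Signal is expressed as auto fluorescence equivalency relative to Rose Bengal sodium.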

[6] = qHTS assay to test for compound auto fluorescence at 460 nm (blue) in HepG2 cell free culture (AID 720685)
In short: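 Compound (23 nL) or DMSO pinned into cell-free MEM with 10% FBS; blue fluorescence read at 405/460 nm excitation/emission, expressed as auto-fluorescence equivalency to triamterene.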

[7] = qHTS assay to test for compound auto fluorescence at 535 nm (green) in HepG2 cell free culture (AID 720686)
[8] = molecular target: Glucocorticoid receptor (Homo sapiens) (UniProt P04150); test: qHTS assay to identify small molecule agonists of the glucocorticoid receptor (GR) signaling pathway (AID 720691; active = well fitted activation curve with a large enough effect in the signal ratio in the repeat runs, not every such curve was filed as active; the % refers to the signal ratio)
In short: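 Agonist mode in a HeLa line carrying a GRE-controlled beta-lactamase reporter. Compounds act for 18 h at 37 C before a 2 h room-temperature FRET substrate step and fluorescence reading.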

[9] = molecular target: Glucocorticoid receptor (Homo sapiens) (UniProt P04150); test: qHTS assay to identify small molecule antagonists of the glucocorticoid receptor (GR) signaling pathway (AID 720692; active = well fitted inhibition curve with a large enough effect in the signal ratio in the repeat runs, not every such curve was filed as active; the % refers to the signal ratio)
In short: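 Cells plated, rested 4 h at 37 C/5% CO2; compounds in DMSO pin-transferred; dexamethasone added to 5 nM final; 18 h at 37 C; B/G FRET substrate added, 2 h room temperature; fluorescence measured.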

[10] = qHTS assay for identifying genotoxic compounds that show differential cytotoxicity against isogenic chicken DT40 cell lines with known DNA damage response pathways - wild type cell line (AID 743012); also: nearly all actives have a fitted effect of over 60% in size
In short: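 Cells (DT40 wild type, 300/well) are treated with DMSO-dissolved compounds after a ~0.5 h pre-incubation and kept 40 h at 37 C/5% CO2. Viability is then measured by CellTiter-Glo luminescence following 30 min at room temperature.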

[11] = qHTS assay for identifying genotoxic compounds that show differential cytotoxicity against isogenic chicken DT40 cell lines with known DNA damage response pathways - Rev3 mutant cell line (AID 743014); also: nearly all actives have a fitted effect of over 55% in size
[12] = qHTS assay for identifying genotoxic compounds that show differential cytotoxicity against isogenic chicken DT40 cell lines with known DNA damage response pathways - Rad54/Ku70 mutant cell line (AID 743015); also: nearly all actives have a fitted effect of over 60% in size
[13] = qHTS assay to identify small molecule antagonists of the androgen receptor (AR) signaling pathway - cell viability counter screen (AID 743033; also: nearly all actives have a fitted effect of over 45% in size)
[14] = qHTS assay to identify small molecule antagonists of the androgen receptor (AR) signaling pathway using the MDA cell line - cell viability counter screen (AID 743041; also: nearly all actives have a fitted effect of over 45% in size)
In short: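 MDA-kb2 AR-luc cells (MMTV-luciferase, AR/GR responsive) treated with compounds plus R1881 agonist for 16 h at 37C. CellTiter-Fluor added at 15.5 h; fluorescence read after 30 min in the same wells.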

[15] = qHTS assay to identify small molecule antagonists of the glucocorticoid receptor (GR) signaling pathway - cell viability counter screen (AID 720693); also: nearly all actives have a fitted effect of over 55% in size
[16] = molecular target: Androgen receptor (Homo sapiens) (UniProt P10275); test: qHTS assay to identify small molecule antagonists of the androgen receptor (AR) signaling pathway (AID 743035; active = well fitted inhibition curve with a large enough effect in the signal ratio in the repeat runs, not every such curve was filed as active; the % refers to the signal ratio)
In short: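 Antagonism is scored as loss of R1881-driven beta-lactamase reporter expression in HEK293 cells carrying the reporter under a UAS element, after 16 h co-treatment at 37C and a 2 h room-temperature FRET substrate read.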

[17] = molecular target: Androgen receptor (Homo sapiens) (UniProt P10275); test: qHTS assay to identify small molecule agonists of the androgen receptor (AR) signaling pathway using the MDA cell line (AID 743040; also: nearly all actives have a fitted effect of over 20% in size)
In short: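 MDA-kb2 breast carcinoma cells carrying MMTV-luciferase (responsive to AR and GR), plated 5 h then treated 16 h with compounds at 37C, 0% CO2. Read-out was ONE-Glo luminescence after 30 min at room temperature.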

[18] = molecular target: Androgen receptor (Homo sapiens) (UniProt P10275); test: qHTS assay to identify small molecule antagonists of the androgen receptor (AR) signaling pathway using the MDA cell line (AID 743042; also: nearly all actives have a fitted effect of over 55% in size)
In short: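 MDA-kb2 breast carcinoma cells carrying MMTV-luciferase (AR/GR responsive) were co-treated with compounds and the agonist R1881 for 16 h at 37C. Inhibition read as ONE-Glo luminescence; CellTiter-Fluor fluorescence measured in parallel for cytotoxicity.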

[19] = qHTS assay to test for compound auto fluorescence at 460 nm (blue) in HepG2 cells (AID 720687)
In short: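 HepG2 cells in MEM with 10% FBS, attached overnight at 37 C, were exposed to compound or DMSO for 1 hr at 37 C, 5% CO2. Blue fluorescence was read at 405/460 nm, with triamterene as reference fluorophore.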

[20] = molecular target: Androgen receptor (Homo sapiens) (UniProt P10275); test: qHTS assay to identify small molecule agonists of the androgen receptor (AR) signaling pathway (AID 743036; active = well fitted activation curve with a large enough effect in the signal ratio in the repeat runs, with a control signal flat, not every such curve was filed as active; the % refers to the signal ratio)
In short: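 Screening used 2,000 AR-bla HEK293 cells per well, treated 16 h at 37C with test compounds in DMSO alongside positive and DMSO-only controls; beta-lactamase activity was then read by LiveBLAzer B/G FRET fluorescence after 2 h at room temperature.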

Measured: Potency

Glucocorticoid receptor (Homo sapiens), sequence (P04150 whole entry, looked up): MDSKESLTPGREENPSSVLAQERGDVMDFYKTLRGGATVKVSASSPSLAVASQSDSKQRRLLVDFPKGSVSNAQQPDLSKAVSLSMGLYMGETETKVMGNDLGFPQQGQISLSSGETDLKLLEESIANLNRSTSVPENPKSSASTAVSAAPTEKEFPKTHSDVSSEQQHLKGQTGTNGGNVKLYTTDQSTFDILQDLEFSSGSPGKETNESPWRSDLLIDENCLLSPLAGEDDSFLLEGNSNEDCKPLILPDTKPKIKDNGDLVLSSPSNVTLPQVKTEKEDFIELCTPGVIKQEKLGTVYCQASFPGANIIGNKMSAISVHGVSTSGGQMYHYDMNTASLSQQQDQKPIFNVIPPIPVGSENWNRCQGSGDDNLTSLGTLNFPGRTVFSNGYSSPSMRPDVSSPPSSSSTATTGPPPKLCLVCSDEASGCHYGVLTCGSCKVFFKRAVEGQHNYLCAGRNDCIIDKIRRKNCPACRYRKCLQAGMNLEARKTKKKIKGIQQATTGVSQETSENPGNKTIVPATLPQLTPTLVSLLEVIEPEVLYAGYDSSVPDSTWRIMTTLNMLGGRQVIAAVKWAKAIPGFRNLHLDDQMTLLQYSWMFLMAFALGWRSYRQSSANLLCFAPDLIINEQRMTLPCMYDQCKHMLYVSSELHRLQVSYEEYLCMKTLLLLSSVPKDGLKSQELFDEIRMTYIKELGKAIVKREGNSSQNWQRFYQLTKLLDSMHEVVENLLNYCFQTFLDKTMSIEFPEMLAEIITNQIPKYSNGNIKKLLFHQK
Androgen receptor (Homo sapiens), sequence (P10275 whole entry, looked up): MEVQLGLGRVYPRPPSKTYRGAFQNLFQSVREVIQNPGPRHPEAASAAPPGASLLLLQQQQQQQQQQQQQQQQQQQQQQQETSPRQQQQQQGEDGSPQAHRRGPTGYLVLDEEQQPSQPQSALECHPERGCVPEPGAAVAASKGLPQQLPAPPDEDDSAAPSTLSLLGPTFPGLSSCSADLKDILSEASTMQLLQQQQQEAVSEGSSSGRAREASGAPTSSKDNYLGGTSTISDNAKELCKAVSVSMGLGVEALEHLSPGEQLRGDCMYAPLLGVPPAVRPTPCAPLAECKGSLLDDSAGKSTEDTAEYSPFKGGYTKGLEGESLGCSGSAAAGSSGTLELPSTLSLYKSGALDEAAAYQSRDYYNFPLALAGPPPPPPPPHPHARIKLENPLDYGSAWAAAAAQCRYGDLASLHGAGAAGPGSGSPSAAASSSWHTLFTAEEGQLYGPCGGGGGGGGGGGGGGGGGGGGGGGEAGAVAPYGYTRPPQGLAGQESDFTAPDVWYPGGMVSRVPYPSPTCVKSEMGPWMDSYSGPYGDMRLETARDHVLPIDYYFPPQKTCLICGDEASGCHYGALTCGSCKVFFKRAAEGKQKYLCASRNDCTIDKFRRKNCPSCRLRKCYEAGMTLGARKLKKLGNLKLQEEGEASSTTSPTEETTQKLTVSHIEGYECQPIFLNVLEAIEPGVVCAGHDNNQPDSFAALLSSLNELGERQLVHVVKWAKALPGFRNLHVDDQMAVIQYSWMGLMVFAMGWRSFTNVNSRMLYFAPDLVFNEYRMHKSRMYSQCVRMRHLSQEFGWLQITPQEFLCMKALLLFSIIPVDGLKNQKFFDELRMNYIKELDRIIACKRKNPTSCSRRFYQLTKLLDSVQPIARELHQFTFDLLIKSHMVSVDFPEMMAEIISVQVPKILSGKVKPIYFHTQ

CC(C)COC(=O)c1ccc(N)cc1
inactive: [1] | [2] | [3] | [4] | [5] | [6] | [7] | [8] | [9] | [10] | [11] | [12] | [13] | [14]

C=C(C)C(=O)OCC1CCCO1 (centres undefined)
inactive: [1] | [2] | [3] | [4] | [5] | [6] | [7] | [8] | [9] | [15] | [10] | [11] | [12] | [13] | [14]

CCCCc1ccc2c(n1)[C@@H](c1ccc(OC)cc1C[C@H](C)C(=O)O)[C@H](C(=O)O)[C@H]2c1ccc2c(c1)OCO2
inactive: [1] | [2] | [3] | [4] | [5] | [6] | [7] | [8] | [9] | [10] | [11] | [12] | [13] | [14]

CC(=O)c1ccccc1[N+](=O)[O-]
inactive: [1] | [2] | [3] | [4] | [5] | [6] | [7] | [15] | [10] | [11] | [12] | [13] | [14]

CC(=O)Oc1cccc(C)c1
inactive: [1] | [2] | [3] | [4] | [5] | [6] | [7] | [15] | [10] | [11] | [12] | [13] | [14]

CN(C)CCN(C)CCN(C)C
inactive: [1] | [2] | [3] | [4] | [5] | [6] | [7] | [8] | [9] | [15] | [11] | [12] | [13] | [14]

CN(C)[C@@H]1C(=O)C(C(=O)NCN2CCCC2)=C(O)[C@@]2(O)C(=O)C3=C(O)c4c(O)cccc4[C@@](C)(O)C3C[C@@H]12 (some centres undefined)
inactive: [1] | [2] | [3] | [4] | [5] | [6] | [7] | [8] | [9] | [15] | [10] | [11] | [12] | [13] | [14]

CC1CCC(CO)CC1 (centres undefined)
inactive: [1] | [2] | [3] | [4] | [5] | [6] | [7] | [8] | [15] | [10] | [11] | [12] | [13] | [16] | [17] | [14] | [18]

C=CCOCC(O)CO (centres undefined)
inactive: [1] | [2] | [3] | [4] | [5] | [6] | [7] | [8] | [9] | [15] | [10] | [11] | [12] | [13] | [14]

NC(=O)Cc1cccc2ccccc12
inactive: [1] | [2] | [3] | [4] | [5] | [6] | [7] | [8] | [9] | [10] | [11] | [12] | [13] | [14]

O=S(=O)(O)c1cccc2ccccc12
inactive: [1] | [2] | [3] | [4] | [5] | [6] | [7] | [8] | [15] | [10] | [11] | [12] | [13] | [14]

COc1cc(-c2ccc(=O)[nH]n2)ccc1OC(F)F
inactive: [1] | [2] | [3] | [4] | [5] | [6] | [7] | [19] | [10] | [12] | [13] | [14]

CC(=O)Nc1ccc(OCC(O)CNC(C)C)cc1 (centres undefined)
inactive: [1] | [2] | [3] | [4] | [5] | [6] | [7] | [8] | [9] | [15] | [10] | [12] | [13] | [14]

O=S(=O)(O)c1cccc(S(=O)(=O)O)c1
inactive: [1] | [2] | [3] | [4] | [5] | [6] | [7] | [19] | [10] | [12] | [13] | [16] | [17] | [14] | [18]

CCC(=O)OCc1ccccc1
inactive: [1] | [2] | [3] | [4] | [5] | [6] | [7] | [8] | [9] | [11] | [12] | [13] | [14]

CCCCOCCOC(=O)COc1cc(Cl)c(Cl)cc1Cl
inactive: [1] | [2] | [3] | [4] | [5] | [6] | [7] | [8] | [9] | [15] | [10] | [11] | [12] | [13] | [16] | [20] | [17] | [14] | [18]

CC(CC=O)CC(C)(C)C (centres undefined)
inactive: [1] | [2] | [3] | [4] | [5] | [6] | [7] | [15] | [10] | [11] | [12] | [13] | [14]
